Results reported in PubChem BioAssay.
The source made the active and inactive calls. Unless noted, the rule behind the calls is not given here.

Tests used:
[1] = A549 cell viability effects, profiling panel, calcein-AM fluorescence, 48 h, basal (AID 1162); settings: higher = more signal; note: test concentration not given here
[2] = adipocyte viability effects, profiling panel, cell-based, 3T3-L1 adipocytes, calcein-AM fluorescence, 48 h, basal (AID 1163); settings: 3T3-L1 adipocytes viability, higher = more signal; note: test concentration not given here
[3] = HepG2 cell viability effects, profiling panel, calcein-AM fluorescence, 48 h, basal (AID 1164); settings: higher = more signal; note: test concentration not given here
[4] = MM1S cell viability effects, profiling panel, calcein-AM fluorescence, 48 h, basal (AID 1165); settings: higher = more signal;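 note: viability of MM1S multiple myeloma cells under basal unstimulated conditions; test concentration not given here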
[5] = basal RPMI8226 viability, no added stimulus, profiling panel, cell-based, calcein-AM fluorescence, 48 h, PK04 Diversity Set (AID 1166); settings: higher = more signal; RPMI8226 myeloma viability, calcein-AM fluorescence, 48 h unless noted;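 note: cells grown under basal conditions without added stimulus; test concentration not given here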
[6] = basal HepG2 mitochondrial membrane potential changes, profiling panel, cell-based, JC-1 fluorescence, 24 h, 100 nL compound (AID 1167); settings: higher = more signal; note: test concentration not given here
[7] = basal 3T3-L1 adipocyte mitochondrial potential changes, profiling panel, cell-based, JC-1 fluorescence, 3T3-L1 adipocytes, 24 h, 100 nL compound (AID 1168); settings: JC-1 mitochondrial fluorescence; higher = more signal, called active from +8 up or from −8 down unless noted; note: test concentration not given here
[8] = basal RPMI8226 mitochondrial membrane potential changes, profiling panel, cell-based, JC-1 fluorescence, 24 h, 100 nL compound (AID 1169); settings: higher = more signal; RPMI8226 myeloma, JC-1 mitochondrial potential fluorescence, 24 h unless noted; note: test concentration not given here
[9] = basal MM1S mitochondrial membrane potential changes, profiling panel, cell-based, JC-1 fluorescence, 24 h, 100 nL compound (AID 1170); settings: higher = more signal; note: test concentration not given here
[10] = A549 lung cancer cell viability effects, profiling panel, resazurin fluorescence, 24 h, PK04 Diversity Set (AID 1171); settings: higher = more signal, called active from +8 up or from −8 down unless noted; note: test concentration not given here
[11] = HepG2 liver cancer cell viability effects, profiling panel, resazurin fluorescence, 24 h, PK04 Diversity Set (AID 1172); settings: higher = more signal; note: test concentration not given here
[12] = basal S. cerevisiae growth modulation, no modifier, primary screen, OD600, strain BY4716, 24 h, basal condition (AID 1173); settings: OD600, 24 h; higher = more signal, called active from +8 up or from −8 down unless noted
[13] = MM1S myeloma cell viability, profiling panel, resazurin fluorescence, basal, 24 h, PK04 Diversity Set (AID 1174); settings: higher = more signal, called active from +8 up or from −8 down unless noted;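 note: MM1S multiple myeloma cell line; test concentration not given here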
[14] = molecular target: Dihydroorotate dehydrogenase (quinone), mitochondrial (Plasmodium falciparum (isolate 3D7)) (UniProt Q08210); assay: PfDHODH enzyme inhibitors, primary screen, biochemical, C-terminal His tag, absorbance 600 nm (AID 1175); settings: DCIP absorbance 600 nm; higher = more signal, called active from +8 up or from −8 down unless noted;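 note: recombinant parasite enzyme with a five histidine tag at its C terminus; test concentration not given here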
Sequence of Dihydroorotate dehydrogenase (quinone), mitochondrial (Plasmodium falciparum (isolate 3D7)) (Q08210 whole entry, looked up): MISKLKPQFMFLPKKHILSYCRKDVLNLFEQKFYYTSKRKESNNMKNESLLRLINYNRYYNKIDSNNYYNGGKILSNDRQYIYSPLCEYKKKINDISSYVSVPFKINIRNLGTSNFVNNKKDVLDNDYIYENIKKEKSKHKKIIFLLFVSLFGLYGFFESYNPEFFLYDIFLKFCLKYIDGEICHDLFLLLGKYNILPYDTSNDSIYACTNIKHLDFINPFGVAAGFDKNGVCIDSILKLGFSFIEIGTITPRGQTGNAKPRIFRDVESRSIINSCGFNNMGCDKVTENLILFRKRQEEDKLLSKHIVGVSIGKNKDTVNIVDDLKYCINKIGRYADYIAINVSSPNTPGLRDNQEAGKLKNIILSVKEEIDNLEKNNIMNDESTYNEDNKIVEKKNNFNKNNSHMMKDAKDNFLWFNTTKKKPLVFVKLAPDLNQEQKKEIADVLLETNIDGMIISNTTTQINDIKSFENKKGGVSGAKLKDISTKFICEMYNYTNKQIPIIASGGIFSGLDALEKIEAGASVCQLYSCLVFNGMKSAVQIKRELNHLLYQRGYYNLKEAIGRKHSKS

[15] = P. aeruginosa biofilm formation inhibitors, primary screen, strain PAO1, LB-PBS medium, absorbance 600 nm (AID 1176); note: test concentration not given here; settings: P. aeruginosa PAO1 growth/biofilm, A600, 12 h; higher = more signal
[16] = S. cerevisiae RM11-1a growth modifiers, primary screen, strain RM11-1a, OD600, basal, 24 h (AID 1177); settings: OD600, 24 h; higher = more signal, called active from +8 up or from −8 down unless noted;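 note: cultures grown under basal conditions with no added stressor; test concentration not given here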
[17] = E. coli acrAB mutant growth effects, primary screen, E. coli filamentation inducers, strain DRC39, OD650, 24 h (AID 1178); settings: higher = more signal, called active from +8 up or from −8 down unless noted;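 note: growth measured as culture turbidity by optical density at 650 nm; test concentration not given here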
[18] = E. coli acrAB mutant growth effects, primary screen, E. coli filamentation inducers, strain DRC39, OD650, 48 h (AID 1179);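 note: screen aims at cell division blockers that make cells filament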; settings: E. coli DRC39 delta-acrAB growth, higher = more signal, called active from +8 up or from −8 down unless noted
[19] = RPMI8226 myeloma cell viability, profiling panel, resazurin fluorescence, basal, 24 h, PK04 Diversity Set (AID 1180); settings: higher = more signal; RPMI8226 viability, resazurin fluorescence, 24 h unless noted;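 note: RPMI8826 multiple myeloma cell line at 5000 cells per well; test concentration not given here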
[20] = molecular target: E3 ubiquitin-protein ligase XIAP (Homo sapiens) (UniProt P98170); assay: XIAP binders, primary screen, biophysical, small-molecule microarray, fluorescence 635 nm (AID 1181); settings: small-molecule microarray binding, higher = more signal;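 note: score merges 667 nm emission and signal to noise over triplicate slides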
Sequence of E3 ubiquitin-protein ligase XIAP (Homo sapiens) (P98170 whole entry, looked up): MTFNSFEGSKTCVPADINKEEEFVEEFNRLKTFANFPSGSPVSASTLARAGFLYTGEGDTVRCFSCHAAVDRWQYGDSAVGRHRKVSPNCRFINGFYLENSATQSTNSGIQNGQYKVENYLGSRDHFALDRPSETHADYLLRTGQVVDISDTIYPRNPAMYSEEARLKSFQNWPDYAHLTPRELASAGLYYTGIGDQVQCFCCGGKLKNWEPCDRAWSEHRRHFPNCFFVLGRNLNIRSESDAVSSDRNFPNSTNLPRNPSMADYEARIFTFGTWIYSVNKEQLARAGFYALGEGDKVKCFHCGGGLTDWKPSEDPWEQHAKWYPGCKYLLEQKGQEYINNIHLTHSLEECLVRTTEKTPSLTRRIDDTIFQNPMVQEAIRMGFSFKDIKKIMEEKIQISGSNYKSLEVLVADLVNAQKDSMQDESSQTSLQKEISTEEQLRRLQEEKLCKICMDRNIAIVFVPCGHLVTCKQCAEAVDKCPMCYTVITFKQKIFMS

Row | Compound | z-score [1] | z-score [2] | z-score [3] | z-score [4] | z-score [5] | z-score [6] | z-score [7] | z-score [8] | z-score [9] | z-score [10] | z-score [11] | z-score [12] | z-score [13] | composite z-score [14] | z-score [15] | z-score [16] | z-score [17] | z-score [18] | z-score [19] | composite z-score [20]
1 | COC(=O)[C@H]1[C@@H](O)[C@@]2(O)c3c(OC)cc(OC)cc3O[C@@]2(c2ccc(OC)cc2)[C@@H]1c1ccccc1 | -2.35 | -1.63 | -2.23 | -3.46 | -3.35 | -2.69 | -0.0573 (inactive) | -0.727 | -1.19 | -4.41 (inactive) | -2.12 | -0.795 (inactive) | -3.65 (inactive) | -0.447 (inactive) | 0.511 (inactive) | 0.452 (inactive) | 0.945 (inactive) | 0.669 (inactive) | -4.1 | -0.245
2 | COC(=O)[C@H]1[C@H](c2ccccc2)C(=O)[C@]2(O)c3ccccc3O[C@@]12c1ccccc1 | 0.594 | 0.833 | -0.0328 | 0.391 | 0.001 | 0.338 | -0.113 (inactive) | 0.289 | -0.0594 | -1.73 (inactive) | -0.514 | -2.2 (inactive) | -0.417 (inactive) | -1.36 (inactive) | 0.711 (inactive) | -1.43 (inactive) | 0.401 (inactive) | -1.04 (inactive) | -0.865 | 0.17
3 | COC(=O)[C@@]1(Cc2ccccc2)[C@H]2c3cc(C(=O)N(C)C)n(C)c3C[C@H]2CN1C(=O)c1ccccc1 | -1.73 | -0.537 | -0.189 | 0.0394 | -1.19 | 0.0427 | -0.078 (inactive) | -0.318 | -0.437 | 0.0026 (inactive) | -0.0935 | 0.658 (inactive) | -0.923 (inactive) | -0.105 (inactive) | -0.222 (inactive) | 0.299 (inactive) | 0.0242 (inactive) | 0.0618 (inactive) | -0.0721 | 0.071
4 | CCc1cc2c(nc1CC)CCN(CCC(C)=NOC)C2 | 0.151 | 0.504 | 0.0911 | 0.69 | -2.14 | 2.55 | -1.37 (inactive) | 1.07 | 0.196 | -0.521 (inactive) | -0.64 | -0.37 (inactive) | 0.0324 (inactive) | 0.273 (inactive) | 0.0738 (inactive) | 0.246 (inactive) | -0.983 (inactive) | -2.63 (inactive) | 0.0393 | -0.0773
5 | CN1CCc2nc(CO)c(CO)cc2C1 | 1.18 | 0.593 | 0.0749 | -1.02 | 0.672 | 0.302 | -0.23 (inactive) | 0.38 | 1.04 | 0.515 (inactive) | 0.328 | 1.31 (inactive) | 0.692 (inactive) | 0.693 (inactive) | -0.188 (inactive) | 1.18 (inactive) | 0.0008 (inactive) | -0.019 (inactive) | 1.42 | -0.144
6 | COC(=O)[C@@]1(Cc2ccc(F)cc2)[C@H]2c3cc(C(=O)N(C)C)[nH]c3C[C@H]2CN1C(=O)c1ccccc1 | -0.632 | -0.597 | 0.337 | 0.334 | -0.425 [setting not given] | 0.174 | 0.0376 [setting not given] (inactive) | -0.101 [setting not given] | -0.872 | -0.868 [setting not given] (inactive) | -1.3 | 1.11 [setting not given] (inactive) | -0.811 [setting not given] (inactive) | 0.25 [setting not given] (inactive) | 0.191 (inactive) | 1.09 [setting not given] (inactive) | -0.119 [setting not given] (inactive) | 0.169 [E. coli growth] (inactive) | -0.487 [setting not given] | 0.0546
7 | CCCC[C@@H]1C[C@H]1[C@@H](NP(=O)(c1ccccc1)c1ccccc1)c1ccc(Cl)cc1 | -0.656 | -1.31 | -0.868 | -2.05 | -4.62 | -1.35 | -0.729 (inactive) | -0.861 | -1.11 | 2.22 (inactive) | 1.46 | -1.14 (inactive) | 0.105 (inactive) | -0.717 (inactive) | 0.122 (inactive) | -0.357 (inactive) | -0.429 (inactive) | -0.363 (inactive) | -0.0326 | 0.0077
8 | C[C@@H]1OC=C2[C@@H](O)[C@H]3O[C@H]3C(=O)[C@]23[C@H]1[C@H]1C2=C([C@@H](O)[C@H]4O[C@H]4C2=O)[C@@H]3O[C@@H]1C | 0.304 | 0.441 | 0.0428 | -0.297 | -0.594 | -0.888 | -0.3 (inactive) | 0.0604 | 0.144 | 0.703 (inactive) | 0.216 | 0.243 (inactive) | 0.103 (inactive) | -0.0198 (inactive) | 0.0251 (inactive) | -0.541 (inactive) | -0.03 (inactive) | -0.0416 (inactive) | 0.864 | -0.135
